Data taken from PubChem BioAssay AID504725 (Broad Institute, 2011).
Results with a measured potency or affinity are listed apart.

Target: KSHV LANA C-terminal domain (residues 932-1162) binding to LBS DNA (UniProt O40947)
Test: KSHV LANA DNA-binding disruption – biochemical, fluorescence polarization, cherry-picked samples, dose response (AID 504725)
Details: MBP-C-LANA / FAM-LBS DNA fluorescence polarization, percent change from plate compound-well median; series mostly up to 35 µM; activity change, negative = inhibition: at the top concentration; call rule not given here

Activity change, negative = inhibition, inactive:
CCN(CC(=O)Nc1ccc(OC)cc1)C(=O)c1cc([N+](=O)[O-])ccc1N1CCOCC1 1.06%
CCOC(=O)N1CCN(C(=S)NC(=O)c2cccc(OC)c2)CC1 -2.68%
Cc1cc(NC(=O)CSc2nnc(COc3cccc(C)c3C)n2C)no1 0.641%
O=C(/C=N/NC(=O)c1ccc(Cl)cc1Cl)c1ccccc1 2.06%
